Source: PubChem
Rows were chosen to be rich in hits. Some 9% of all compounds tested hit in one or more screens of this group.
JMJD2A Tudor = blocks the human JMJD2A Tudor domain | AID 504339 | AlphaScreen JMJD2A-Tudor / H3K4me3 peptide binding | hit rate 4.4% among 390,000 | Potency, µM (titrated, usually from 114 µM), for the others: top-dose activity change, negative = inhibition, actives largely listed as inhibitors; note: % is set by controls: 0 for no effect and ±100 for the full control effect; nearly all actives have a fitted effect of over 50% in size
BAZ2B block = BAZ2B (human) inhibition. Q9UIF8. AlphaScreen BAZ2B-H3K14Ac peptide displacement. Potency, µM (highest dose often 114 µM), for inactives: at the top dose activity change, negative = inhibition, hits mostly inhibitors. hit rate 4.4% among 360,000. AID 504333; note: % is set by controls: 0 for no effect and ±100 for the full control effect; nearly all actives have a fitted effect of over 60% in size
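AlphaScreen luminescence quantifies BAZ2B engagement of H3K14Ac peptide; the protein and biotinylated peptide are both at 50 nM final, buffer PBS pH 7.4 with 0.01% Tween-20, all steps at room temperature.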
G9a inh = G9a (human) methyltransferase inhibition; hit rate 8.8% among 350,000; G9a H3K9 monomethylation, AlphaScreen, 2 h; AID 504332; Potency, µM (highest dose often 102 µM), without a hit: top-dose activity, negative = inhibition, hits mostly inhibitors; note: % is set by controls: 0 for no effect and ±100 for the full control effect; nearly all actives have a fitted effect of over 75% in size
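Methyltransferase reactions run at room temperature for 2 h (20 nM enzyme, 500 nM biotin-H3K9 peptide, 20 uM SAM) after a 15 min compound preincubation; product detected by AlphaScreen beads and anti-H3K9me1 antibody.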
HP1b binding inh = HP1-beta chromodomain-methylated histone interaction inhibition | Potency, µM (highest dose often 114 µM), for inactives: at the highest dose activity change, negative = inhibition, hits mostly inhibitors | AID 540317 | AlphaScreen HP1-beta / biotin-H3K9me3 peptide binding | hit rate 0.56% among 390,000; note: nearly all actives have a fitted effect of over 70% in size
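AlphaScreen: HP1-beta (50 nM) preformed 30 min with biotin-H3(1-18)K9me3 peptide (50 nM) in PBS pH 7.4, 0.01% Tween-20. Compound added for 30 min at RT, then streptavidin donor/nickel chelate acceptor beads (10 ug/mL) for 30 min.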
PLK1 PBD inh = inhibitors of human PLK1 polo-box domain binding | P53350 | Plk1 PBD binding of FITC phosphopeptide, fluorescence polarization | Potency, µM, inactives show max response, negative = inhibition, most hits filed as inhibitors | hit rate 2.8% among 360,000 | AID 720504; note: series mostly up to about 57 µM; % is set by controls: 0 for no effect and ±100 for the full control effect; nearly all actives have a fitted effect of over 65% in size
ALOX12 inh = inhibitors of human 12S-lipoxygenase ALOX12; purified 12hLO, xylenol orange hydroperoxide absorbance; Potency, µM (highest dose often 108 µM), for inactives: at the highest dose activity change, negative = inhibition, hits mostly inhibitors; hit rate 1.1% among 580,000; P18054; note: % is set by controls: 0 for no effect and ±100 for the full control effect
Target sequence (P18054 whole entry, looked up): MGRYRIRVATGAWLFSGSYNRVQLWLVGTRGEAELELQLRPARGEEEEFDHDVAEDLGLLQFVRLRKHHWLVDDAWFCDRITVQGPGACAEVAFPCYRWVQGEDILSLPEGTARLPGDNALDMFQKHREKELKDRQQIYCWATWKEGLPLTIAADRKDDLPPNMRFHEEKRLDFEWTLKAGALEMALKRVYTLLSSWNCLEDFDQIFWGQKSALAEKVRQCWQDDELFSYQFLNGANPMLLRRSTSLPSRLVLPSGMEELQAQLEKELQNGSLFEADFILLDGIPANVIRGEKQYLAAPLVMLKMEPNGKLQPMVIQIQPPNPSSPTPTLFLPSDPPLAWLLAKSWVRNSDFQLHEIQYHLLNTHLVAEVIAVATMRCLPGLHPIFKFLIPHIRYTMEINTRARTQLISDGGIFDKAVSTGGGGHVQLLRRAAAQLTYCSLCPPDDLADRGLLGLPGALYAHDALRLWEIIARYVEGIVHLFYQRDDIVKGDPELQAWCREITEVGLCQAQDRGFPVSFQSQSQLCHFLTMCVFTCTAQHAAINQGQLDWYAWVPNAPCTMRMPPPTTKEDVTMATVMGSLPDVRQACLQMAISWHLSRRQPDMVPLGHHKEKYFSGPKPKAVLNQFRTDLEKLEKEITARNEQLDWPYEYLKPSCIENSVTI
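Hydroperoxide product was detected by ferrous iron/xylenol orange as the 573 to 405 nm absorbance ratio. Arachidonic acid at 40 uM (final) was turned over for 30 min at room temperature by 150 nM human 12hLO, pH 7.0 Hepes buffer, after 15 min compound preincubation.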
Active calls of the source: *; ? = inconclusive; nt = no result shown; [ ] = dose if it differs, or a comment. Calls come from the whole dose curve; as a rule, active = well fitted curve in the direction sought with a large enough effect; inconclusive = small, poorly fitted or top-dose-only effect, or another doubt; inactive = no such curve, though single readings can be large; an effect the other way counts as inactive or inconclusive. Potency is the fitted concentration of half-maximal effect.

SMILES	JMJD2A Tudor	BAZ2B block	G9a inh	HP1b binding inh	PLK1 PBD inh	ALOX12 inh
COc1ccc(NC(=O)CSc2ncccc2C(=O)OC(C)C)cc1OC	-12.3%	?	?	-2.7%	-8.2%	0.0%
O=C(NNC(=O)C1C2C=CC(C2)C1C(=O)O)c1ccccc1 (centres undefined)	-8.3%	-0.3%	15.1%[59 µM]	7.4%	-6.9%	-10.9%
CC(C)CC(C(=O)O)N1C(=O)C2C3CC(C2C1=O)C1C(c2ccccc2)c2sc(=O)[nH]c2SC31 (centres undefined)	-18.5%	7.3%	?	3.0%	16.8µM*	?
O=C(NC1CCCCCC1)c1c2c(nc3ccccc13)CCN(Cc1ccccc1)C2	-9.9%	-5.4%	1.41µM*	27.7%	2.0%	-23.2%
CNc1cc(NS(=O)(=O)c2ccc(N)cc2)nc(NC)n1	89.1µM*	50.1µM*	11.4%[12.7 µM]	18.8%	-13.1%	?
Cc1cc(C)nc(N/N=C/c2cccc3ccccc23)n1	-18.1%	-33.7%	11.4%[59 µM]	22.4%	-7.3%	3.9%
N#Cc1ccccc1NC(=S)NC(=O)C1CCC1	0.7%	-12.0%	70.8µM*	31.1%	?	-9.9%
Cc1ccc(NC(=O)CN(C)CC(=O)Nc2cccc(F)c2)cc1S(=O)(=O)N1CCCCCC1	17.8µM*	50.1µM*	5.62µM*	?	-2.2%	-14.1%
Nc1[nH]c(C(=O)c2ccccc2)c(-c2ccc(Cl)cc2Cl)c1C(=O)c1ccc(Cl)cc1	nt	nt	nt	nt	nt	-7.7%
N#C/C(=C\c1cc([N+](=O)[O-])ccc1Cl)C(N)=O	-14.8%	-18.5%	?	-2.5%	?	-23.3%
COc1ccc(-c2c(C#Cc3ccc(N(C)C)cc3)c3ccccc3n2C)cc1	56.2µM*	nt	nt	?	-18.5%	?
COc1ccc2c(c1)nc(SCC(=O)c1cccs1)n2C	79.4µM*	-18.2%[57.1 µM]	44.7µM*	1.5%	-24.2%	-18.8%
Cc1cc(=O)oc(C)c1C(=O)N1CCN(C(c2ccccc2)c2ccccc2)CC1	-13.2%	-32.9%	50.1µM*	48.0%	-11.4%	23.9%
CCCn1c(NC(=O)c2ccc(C)cc2)nc2ccccc21	-17.8%[11.4 µM]	-2.4%	3.1%[12.7 µM]	-4.0%	26.7µM*	104.9%
CC1CCCN(CC(O)COc2ccc(Cl)cc2)C1 (centres undefined)	-5.4%	1.0%	9.3%[2.33 µM]	6.8%	-9.8%	?
CSc1ccc(/C=N/N2CCN(Cc3ccc(Cl)cc3)CC2)cc1	?	22.4µM*	?	-11.8%	-18.9%	-10.4%
O=C(NCC(c1cccnc1)N1CCc2ccccc21)c1ccccc1Br (centres undefined)	-3.9%	-10.2%	-6.6%[59 µM]	36.6%	nt	2.9%
CN(Cc1ccccc1)C(=O)c1cc2ccccc2o1	13.7%	5.5%	11.1%	42.3%	-5.6%	-39.5%
O=C(CC1(O)C(=O)N(C/C=C/c2ccccc2)c2ccccc21)c1ccccn1 (centres undefined)	?	-32.0%	50.1µM*	-19.3%	-12.3%	-6.5%
Cc1cc(C)n(CCC(=O)N/N=C/c2ccc(Cl)c([N+](=O)[O-])c2)n1	-2.8%	-15.4%	-2.6%	33.2%	7.1%	47.7%
CCOc1ccc(CNCc2ccco2)cc1OC	nt	nt	nt	nt	nt	-27.1%
Cc1ccc(O)c(NC(=O)CCCC(=O)O)c1	-8.1%	3.0%	-2.2%	14.0%	-0.5%	16.9%
c1ccc(Oc2cccc(OCCCCN3CCCC3)c2)cc1	35.5µM*	56.2µM*	?	-28.4%	-5.4%	?
Cc1ccccc1OCCNC(=O)c1ccco1	-13.7%	-1.0%	-3.2%[12.7 µM]	0.6%	-7.0%	10.6%
Cc1ccc(NC(=O)CN(C)C(=O)CSc2nc(C)cc(C)n2)cc1	0.0%	39.3%	1.1%	18.3%	2.8%	-20.6%
SMILES	JMJD2A Tudor	BAZ2B block	G9a inh	HP1b binding inh	PLK1 PBD inh	ALOX12 inh
S=c1[nH]c(-c2cccc(Cl)c2)cs1	nt	nt	nt	nt	nt	8.91µM*
COc1ccccc1C(=O)NNC(=O)c1cccc([N+](=O)[O-])c1	-11.0%	-9.1%	nt	15.7%	-9.6%	0.0%
C/[N+]([O-])=C\CC(=O)c1ccc(-c2ccccc2)cc1	31.6µM*	-27.4%	14.1µM*	-10.7%	21.2µM*	-13.8%
Cc1ccc(-c2nc3cnccn3c2Nc2ccc3c(c2)OCCO3)o1	?	?	10µM*	-27.4%	-5.7%	-15.5%
COc1ccc(C(=O)c2sc3nc(-c4ccccc4)ccc3c2N)cc1OC	-35.3%	-24.0%	?	34.5%	8.7%	0.6%
Cc1ccc(-c2nc(CS(=O)CC(=O)NCCc3ccccc3)c(C)o2)cc1 (centres undefined)	nt	nt	nt	nt	nt	-8.6%
COc1ccc(-n2c(CNC(=O)c3cccs3)n[nH]c2=S)cc1	22.4µM*	-4.0%	20µM*	4.8%	-22.3%	?
CCOc1ccccc1OCC(=O)Nc1cccc(S(=O)(=O)NC2=NCCCCC2)c1	5.7%	-5.1%	23.4%[12.7 µM]	29.9%	5.5%	0.1%
Cc1ccc(C2C(C#N)=C(N)Oc3c2c(=O)n(C)c(=O)n3C)cc1 (centres undefined)	-3.4%	-2.1%	?	26.3%	-27.8%	11.8%
Nc1nc2c(s1)C(c1cc(Cl)ccc1F)CC(=O)N2 (centres undefined)	nt	nt	nt	nt	nt	35.5µM*
CCN1CCN(C(c2cccnc2)c2c(NC(=O)c3ccco3)sc(C)c2C)CC1 (centres undefined)	-13.9%	-7.5%	?	30.2%	-3.6%	?
OC1(CN2CCN(c3cnccn3)CC2)CNCCOC1 (centres undefined)	nt	nt	nt	nt	nt	10µM*
Cc1cc(C)c(NC(=O)c2cccc(NC(=O)c3ccco3)c2)c(C)c1	-6.9%	2.7%	21.5%	50.9%	0.4%	0.0%
CCOC(=O)c1cnc2ccc(C)cc2c1Nc1ccc(N2CCOCC2)cc1	28.2µM*	35.5µM*	39.8µM*	22.4µM*	2.7%	?
O=C1NC(=S)S/C1=C\c1cc(Cl)cc(Cl)c1O	39.8µM*	nt	nt	44.7µM*	?	44.7µM*
CC1(C)C2CC[C@]3(C)C(CC=C4[C@@H]5C[C@@](C)(CO)[C@@H]6C[C@@]5(CC[C@]43C)C(=O)O6)[C@@]2(C)CC[C@@H]1O (some centres undefined)	-18.4%	nt	nt	36.3%	-3.3%	14.6%
O=C(/C=C/c1ccccc1)NC(NC(=S)Nc1ccc(Cl)cc1Cl)C(Cl)(Cl)Cl (centres undefined)	-28.8%	-3.5%	-2.3%	?	13.4µM*	nt
O=C(NC(=S)Nc1ccc(F)c([N+](=O)[O-])c1)c1ccccc1F	-9.3%	-34.2%	44.7µM*	25.2%	-15.3%	-16.6%
COc1cc(/C=C2/CCCC(C(=O)C(F)(F)F)=C2O)ccc1O	-27.1%	?	-125.8%[59 µM]	-6.8%	-6.1%	0.0%
CCCc1cc(=O)n2[nH]c(NC(=O)c3ccco3)nc2n1	6.0%	-26.1%	79.4µM*	23.3%	4.4%	?
S=c1[nH]c(-c2ccccc2)cs1	22.4µM*	39.8µM*	1.41µM*	?	21.2µM*	2µM*
C=CCn1c(SCC(=O)Nc2sc3c(c2C#N)CCC3)nnc1C1COc2ccccc2O1 (centres undefined)	-18.5%	3.3%	9.5%[59 µM]	3.8%	4.2%	8.4%
